From PubChem BioAssay AID1159580 (chemical genetic matrix, 2015)
Where “and” joins values, the source holds several entries; their conditions need not be identical. Equal values may be shown once. Among all 5,500 compounds or so, about 2,000 (36%) were called active. About 18% were inconclusive and are not listed. Cut-off read from the data, not from the text of the source: active = normalized growth mostly below about 0.91 (no sharp cut-off); inconclusive = no clear call, values can overlap the other calls; inactive = mostly above about 0.92. This is one part of the list.

Experiment: chemical genetic growth profiling, strain panel (AID 1159580);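 note: tested at 20 µM; growth read once vehicle control cultures reached saturation at 30 °C; 1 = growth at the plate median or of vehicle wells; lower values mean less growth of the strain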
Settings: growth OD

Measured: normalized growth

O=C(O)c1cc(=O)c2c(Cl)cc(Cl)cc2[nH]1
inactive: S. cerevisiae deletion strains, locus YJL187C, strain SWE1, hits give low values 1.02 | S. cerevisiae deletion strains, locus YJR043C, strain POL32, hits give low values 1 | S. cerevisiae deletion strains, locus YJR075W, strain HOC1, hits give low values 0.985 | S. cerevisiae deletion strains, locus YKL009W, strain mrt4, hits give low values 1 | S. cerevisiae deletion strains, locus YKL068W, hits give low values 1 | S. cerevisiae deletion strains, locus YKL085W, strain MDH1 (second series), hits give low values 1.01 | S. cerevisiae deletion strains, locus YKL085W, strain MDH1, hits give low values 1.01 | S. cerevisiae deletion strains, locus YKL160W, strain elf1, hits give low values 1.01 | S. cerevisiae deletion strains, locus YKL190W, strain CNB1, hits give low values 1 | S. cerevisiae deletion strains, locus YKR001C, strain vps1, hits give low values 1.05 | S. cerevisiae deletion strains, locus YKR026C, strain gcn3, hits give low values 1.02 | S. cerevisiae deletion strains, locus YKR091W, strain srl3, hits give low values 1.01 | S. cerevisiae deletion strains, locus YLL001W, strain dnm1, hits give low values 1.03 | S. cerevisiae deletion strains, locus YLL026W, hits give low values 1.01 | S. cerevisiae deletion strains, locus YLL041C, strain sdh2, hits give low values 1.01 | S. cerevisiae deletion strains, locus YLR027C, strain aat2, hits give low values 1.01 | S. cerevisiae deletion strains, locus YLR039C, strain RIC1, hits give low values 1.04 | S. cerevisiae deletion strains, locus YLR058C, strain SHM2, hits give low values 1.01 | S. cerevisiae deletion strains, locus YLR102C, strain apc9, hits give low values 1.01 | S. cerevisiae deletion strains, locus YLR221C, strain rsa3, hits give low values 1.02 | S. cerevisiae deletion strains, locus YLR258W, strain gsy2, hits give low values 1.02 | S. cerevisiae deletion strains, locus YLR262C, strain YPT6 (second series), hits give low values 1.01 | S. cerevisiae deletion strains, locus YLR262C, strain YPT6, hits give low values 1.03 | S. cerevisiae deletion strains, locus YLR268W, strain sec22, hits give low values 1.03 | S. cerevisiae deletion strains, locus YLR320W, strain mms22, hits give low values 1.03 | S. cerevisiae deletion strains, locus YLR330W, strain CHS5, hits give low values 1.01 | S. cerevisiae deletion strains, locus YLR342W, strain FKS1 (second series), hits give low values 1.02 | S. cerevisiae deletion strains, locus YLR342W, strain FKS1, hits give low values 1.02 | S. cerevisiae deletion strains, locus YLR357W, strain rsc2, hits give low values 1 | S. cerevisiae deletion strains, locus YLR370C, strain arc18, hits give low values 1.02 | S. cerevisiae deletion strains, locus YLR371W, strain rom2, hits give low values 1 | S. cerevisiae deletion strains, locus YLR384C, strain iki3, hits give low values 1.01 | S. cerevisiae deletion strains, locus YLR418C, strain cdc73, hits give low values 1.05 | S. cerevisiae deletion strains, locus YML016C, strain PPZ1, hits give low values 1.01 | S. cerevisiae deletion strains, locus YML032C, strain rad52, hits give low values 1.01 | S. cerevisiae deletion strains, locus YML120C, strain ndi1, hits give low values 1.02 | S. cerevisiae deletion strains, locus YML124C, strain tub3, hits give low values 1.01 | S. cerevisiae deletion strains, locus YMR058W, strain fet3, hits give low values 1.01 | S. cerevisiae deletion strains, locus YMR078C, strain ctf18, hits give low values 1.03 | S. cerevisiae deletion strains, locus YMR125W, strain sto1, hits give low values 1 | S. cerevisiae deletion strains, locus YMR129W, hits give low values 1.01 | S. cerevisiae deletion strains, locus YMR205C, strain PFK2, hits give low values 1.01 | S. cerevisiae deletion strains, locus YMR223W, strain ubp8, hits give low values 1.03 | S. cerevisiae deletion strains, locus YMR231W, strain pep5, hits give low values 1.01 | S. cerevisiae deletion strains, locus YMR263W, strain SAP30, hits give low values 1 | S. cerevisiae deletion strains, locus YMR307W, strain GAS1, hits give low values 1.04 | S. cerevisiae deletion strains, locus YNL067W, strain RPL9B, hits give low values 0.997 | S. cerevisiae deletion strains, locus YNL071W, strain lat1, hits give low values 1.02 | S. cerevisiae deletion strains, locus YNL153C, strain GIM3, hits give low values 1 | S. cerevisiae deletion strains, locus YNL175C, strain NOP13, hits give low values 0.996 | S. cerevisiae deletion strains, locus YNL197C, strain WHI3, hits give low values 1.01 | S. cerevisiae deletion strains, locus YNL209W, strain ssb2, hits give low values 1 | S. cerevisiae deletion strains, locus YNL224C, strain SQS1, hits give low values 0.995 | S. cerevisiae deletion strains, locus YNL233W, strain BNI4, hits give low values 1 | S. cerevisiae deletion strains, locus YNL248C, strain rpa49, hits give low values 1.01 | S. cerevisiae deletion strains, locus YNL250W, strain rad50, hits give low values 1.03 | S. cerevisiae deletion strains, locus YNL271C, strain bni1, hits give low values 1.02 | S. cerevisiae deletion strains, locus YNL298W, strain CLA4, hits give low values 1.01 | S. cerevisiae deletion strains, locus YNL307C, strain MCK1, hits give low values 1.02 | S. cerevisiae deletion strains, locus YNL322C, strain KRE1 (second series), hits give low values 1.02 | S. cerevisiae deletion strains, locus YNL322C, strain KRE1, hits give low values 0.993 and 1 | S. cerevisiae deletion strains, locus YNR049C, strain mso1, hits give low values 1.01 | S. cerevisiae deletion strains, locus YNR052C, strain pop2, hits give low values 1.02 | S. cerevisiae deletion strains, locus YOL006C, strain TOP1, hits give low values 0.999 | S. cerevisiae deletion strains, locus YOL012C, strain htz1 1.91 | S. cerevisiae deletion strains, locus YOL147C, strain pex11, hits give low values 1.02 | S. cerevisiae deletion strains, locus YOR001W, strain rrp6, hits give low values 1.01 | S. cerevisiae deletion strains, locus YOR061W, strain CKA2, hits give low values 1.02 | S. cerevisiae deletion strains, locus YOR069W, strain VPS5, hits give low values 1.01 | S. cerevisiae deletion strains, locus YOR070C, strain gyp1, hits give low values 1.01 | S. cerevisiae deletion strains, locus YOR080W, strain dia2, hits give low values 1.02 | S. cerevisiae deletion strains, locus YOR083W, strain WHI5 (second series), hits give low values 0.994 | S. cerevisiae deletion strains, locus YOR083W, strain WHI5, hits give low values 1.02 | S. cerevisiae deletion strains, locus YOR106W, strain vam3, hits give low values 1.01 | S. cerevisiae deletion strains, locus YOR136W, strain idh2, hits give low values 1.02 | S. cerevisiae deletion strains, locus YOR144C, strain elg1, hits give low values 1.01 | S. cerevisiae deletion strains, locus YOR184W, strain ser1, hits give low values 1.02 | S. cerevisiae deletion strains, locus YOR265W, strain rbl2, hits give low values 1.01 | S. cerevisiae deletion strains, locus YOR270C, strain vph1, hits give low values 1.03 | S. cerevisiae deletion strains, locus YOR290C, strain snf2, hits give low values 0.991 | S. cerevisiae deletion strains, locus YOR316C, strain cot1, hits give low values 1.01 | S. cerevisiae deletion strains, locus YPL051W, strain arl3, hits give low values 1.01 | S. cerevisiae deletion strains, locus YPL055C, strain LGE1, hits give low values 0.992 | S. cerevisiae deletion strains, locus YPL078C, strain atp4, hits give low values 1.01 | S. cerevisiae deletion strains, locus YPL106C, strain sse1, hits give low values 0.999 | S. cerevisiae deletion strains, locus YPL240C, strain hsp82, hits give low values 1.02 | S. cerevisiae deletion strains, locus YPL241C, strain CIN2, hits give low values 1 | S. cerevisiae deletion strains, locus YPR119W, strain clb2, hits give low values 1.01 | S. cerevisiae deletion strains, locus YPR141C, strain kar3, hits give low values 1.01 | S. cerevisiae deletion strains, locus YPR163C, strain tif3, hits give low values 1.02 | S. cerevisiae deletion strains, locus YPR167C, strain met16, hits give low values 1.02 | S. cerevisiae deletion strains, strain wtn01, hits give low values 1.02 | S. cerevisiae strains, strain wild type, hits give low values 1
